# Rab9 promoter act – activates the Rab9 promoter | Huh7 Rab9 promoter-luciferase reporter, luminescence, 24 h | Potency, µM (top dose mostly 9.22 µM), for the others: at the top dose activation, negative = inhibition, usual class: activators | hit rate 2.8% among 320,000 | AID 485297; further: % of control where 0% means no effect; nearly all actives have a fitted effect of over 60% in size
#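 Cells were plated at 1500 per well in reduced-serum medium with 10% FBS and left 2 h. Compound in DMSO was then added for 24 h at 37 °C. Reporter signal was read by luminescence after 10 min with luciferase detection reagent.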
# SMN2 splice up – increases expression of the SMN2 splice variant. HEK293 SMN2-luciferase splicing reporter, luminescence, 30-36 h. Potency, µM (series often up to 46.1 µM), inactives show top-dose activity change, positive = activation, hits mostly activators. hit rate 2.8% among 210,000. AID 1458; further: % of control where 0% means no effect; nearly all actives have a fitted effect of over 55% in size
#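 HEK293 cells carry an SMN2 minigene-luciferase reporter in which exon 7 inclusion puts luciferase in frame. Cells were seeded at 2000 cells/well, attached for 10-12 hours, then exposed to compounds for 30-36 hours at 37C before ONE-Glo luminescence.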
# FLuc counter – inhibits or activates purified firefly luciferase, miR-21 counter-screen; P08659; purified FLuc, Km substrates, luminescence inhibition; Potency, µM (doses to about 57.5 µM), for the others: at the top dose activity change, negative = inhibition, actives largely listed as inhibitors; hit rate 6.9% among 360,000; AID 588342;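 further: plate controls were vehicle for no effect and reference inhibitor for full effect; nearly all actives have a fitted effect of over 55% in size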
# Target sequence (P08659 whole entry, looked up): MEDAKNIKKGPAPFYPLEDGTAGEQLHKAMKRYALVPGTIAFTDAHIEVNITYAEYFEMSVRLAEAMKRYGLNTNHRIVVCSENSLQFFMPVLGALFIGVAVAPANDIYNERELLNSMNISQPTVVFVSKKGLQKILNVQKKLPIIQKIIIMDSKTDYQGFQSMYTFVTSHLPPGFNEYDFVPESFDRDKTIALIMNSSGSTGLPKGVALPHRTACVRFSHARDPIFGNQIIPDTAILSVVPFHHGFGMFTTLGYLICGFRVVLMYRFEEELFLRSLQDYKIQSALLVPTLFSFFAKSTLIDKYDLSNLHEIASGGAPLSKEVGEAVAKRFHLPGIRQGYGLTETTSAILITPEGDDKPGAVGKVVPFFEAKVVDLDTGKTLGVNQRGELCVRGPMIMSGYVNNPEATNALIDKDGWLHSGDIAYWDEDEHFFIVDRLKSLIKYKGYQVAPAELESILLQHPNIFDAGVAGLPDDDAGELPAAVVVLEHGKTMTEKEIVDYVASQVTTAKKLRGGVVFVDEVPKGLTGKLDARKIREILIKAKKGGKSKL
#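 Purified P. pyralis luciferase (10nM final) with 10uM D-luciferin and 10uM ATP (Km levels) in 50mM Tris acetate pH 7.5, 10mM Mg acetate, 0.01% Tween-20, 0.05% BSA; qHTS 6-point titration, ~60 µM downward; luminescence read.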
# NPC1 prom act – activates the NPC1 promoter; Huh7 NPC1 promoter luciferase reporter, 24 h; AID 485313; Potency, µM (doses to about 9.22 µM), for the others: at the highest dose activation, hits mostly activators; hit rate 2.4% among 320,000; further: % of control where 0% means no effect; nearly all actives have a fitted effect of over 60% in size
#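 Readout is luciferase luminescence, reflecting NPC1 promoter activation in stably transfected Huh7 cells after 24 h compound exposure at 37 °C in reduced-serum medium with 10% FBS.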
# ELG1 repair inh – blocks ELG1-dependent DNA repair in HEK293T cells; Potency, µM (highest dose often 46.1 µM), inactives show top-dose activity change, negative = inhibition, actives largely listed as inhibitors; HEK293T ELG1-luciferase reporter, luminescence, 16 h; DNA damage induced by 5-fluorouridine; hit rate 2.3% among 330,000; further: on the % scale 0 is the no-effect control and ±100 the full control effect; nearly all actives have a fitted effect of over 55% in size
#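 Luminescence from the luciferase reporter, measured 30 min after ONE-Glo reagent at room temperature, was the read-out. Beforehand, 2,000 cells per well were exposed for 16 hr at 37 °C to 5-fluorouridine together with compound or vehicle.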
# ELG1 genotox – induces genotoxicity in HEK293T cells with luciferase-tagged ELG1; Potency, µM (highest dose often 46 µM), without a hit: at the top dose activity change, positive = activation, hits mostly activators; HEK293T ELG1-luciferase reporter, luminescence, 16 h; hit rate 1.3% among 330,000; AID 504466; further: % of control where 0% means no effect; nearly all actives have a fitted effect of over 60% in size
#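 DMSO vehicle served as control against compound-treated ELG1-luciferase HEK293T cells; exposure lasted 16 hr at 37 °C and 5% CO2, followed by ONE-Glo luminescence detection after 30 min.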
# Active calls of the source: *; ? = inconclusive; nt = not tested or not shown; [ ] = dose if it differs, or a comment. A selection: hits, their analogues and other compounds. The true share with any hit is near 9.3%. The call rests on the fitted dose curve; in most records, active means well fitted curve in the direction sought with a large enough effect; inconclusive means small, poorly fitted or top-dose-only effect, or another doubt; inactive means no such curve, though single readings can be large; an effect the other way counts as inactive or inconclusive. Potency means the concentration at half of the fitted maximal effect.
SMILES,Rab9 promoter act,SMN2 splice up,FLuc counter,NPC1 prom act,ELG1 repair inh,ELG1 genotox
COc1ccc(-n2ncc3c(SCC(=O)N4CCN(c5ccccc5OC)CC4)ncnc32)cc1,1%,-45%,?,1%,16µM*,-6%
CCCCNc1nc2cccnc2s1,25%,nt,?,?,?,12%
Cc1c(C(=O)NCCS(=O)(=O)N2CCN(c3ccccc3F)CC2)cccc1[N+](=O)[O-],-9%,nt,0%,-7%,15µM*,-8%
CC1CCN(Cc2c(O)ccc3c(=O)c(-c4ccc(Cl)cc4)c(C(F)(F)F)oc23)CC1,nt,-3%,0%,nt,nt,nt
Cc1cc(-c2ccc(N3CCOCC3)cc2)nc2ccccc12,?,nt,1.5µM*,?,?,?
COC(=O)c1c(NC(=O)c2ccoc2C)sc(C)c1C,2%,nt,2%,-1%,9%,-1%
O=c1nc2sc3ccccc3n2c(=O)n1-c1ccc(Cl)cc1,2.8µM*,20µM*,-6%,3.2µM*,?,?
COc1ccccc1OCCNC(=O)Nc1ccc(Br)cc1,-2%,10%,2%,0%,-7%,-3%
Cc1cc(C)cc(C(=O)Nc2cc3c4c(c2)CC(=O)N4CCC3)c1,-4%,nt,7%,-6%,?,3%
CCN1CCS/C1=C\C=C\C1=[N+](CC)CCS1,-40%,-61%,-2%,-44%,0.58µM*,0%
COCCn1c(=O)[nH]c2cc(C(=O)NCCN3CCN(c4ccccc4)CC3)ccc2c1=O,-3%,-9%,2%,0%,-25%,2%
Brc1ccc(-c2ccc(/C=N/Nc3nc4ccccc4[nH]3)o2)cc1,?,7.9µM*,0.85µM*,?,?,?
CC(=O)C12CCCCC1CC1[C@@H]3CC(C)C4=CC(=O)CC[C@]4(C)C3CC[C@@]12C (stereo partly specified),0%,nt,3%,-8%,-27%,4%
COC(=O)CC1C(=O)NCCN1Cc1cn(-c2ccc(C)cc2)nc1-c1cccc(C)c1 (stereo unspecified),-3%,nt,17µM*,2%,-13%,-3%
COc1cccc2oc(-c3ccco3)cc(=O)c12,?,16µM*,15µM*,?,?,?
Nc1nc(OCc2ccccc2)c2[nH]cnc2n1,5%[46.1 µM],17%,nt,2%[46.1 µM],nt,nt
CC(C)c1nc2oc3c(NCc4cccnc4)ncnc3c2c2c1CCC2,-4%,-17%,0%,0%,8.2µM*,3%
O=C(c1nc(-c2ccccc2)n(-c2ccccc2)n1)N1CCN(S(=O)(=O)c2ccccc2)CC1,-4%,-7%,0%,1%,18µM*,-8%
Cc1ccc(-c2nc(C=Nc3ccccc3)c(O)o2)cc1,?,nt,9.5µM*,18%,?,?
CCCCCC(=O)N=Nc1c(O)[nH]c2ccc([N+](=O)[O-])cc12,-4%,-12%,1%,-1%,5%,1%
COc1cccc2cc(-c3cc(=O)oc4ccc(O)cc34)oc12,-1%,nt,-1%,11%,-22%,-4%
Nn1c(SCC(=O)Nc2ccccc2)nnc(Cc2ccccc2)c1=O,-6%,nt,-2%,0%,16%,-8%
CCc1ccccc1N(CC)C(=O)C1CCN(c2ncnc3c2nc2n3CCCCC2)CC1,-7%,nt,0%,-11%,15µM*,-12%
Cc1nc(CSc2ccc(Br)cc2)cs1,4%,nt,17µM*,-1%,?,12%
COc1ccc(NC2=Nc3cccc4cccc2c34)cc1OC,-2%,-9%,?,6%,-1%,-3%
SMILES,Rab9 promoter act,SMN2 splice up,FLuc counter,NPC1 prom act,ELG1 repair inh,ELG1 genotox
COc1cccc(-c2nc(-c3ccccn3)no2)c1OC,2.5µM*,13µM*,13µM*,3.5µM*,?,9.2µM*
Cc1ccc2nc(SCC(=O)Nc3nnc(SCC(N)=O)s3)[nH]c2c1,-1%,-1%,17µM*,-1%,-4%,0%
COc1ccc(N2CCN(c3cc(C)c4ccccc4n3)CC2)cc1,0%,-28%,0%,-11%,-15%,-11%
O=C(O)CCC(=O)NNC(=O)CCC(=O)Nc1ccccc1,-2%,10%,1%,3%,1%,-8%
COc1ccc(CCNC(=O)c2cnc3sc(N4CCCCC4)nn3c2=O)cc1OC,nt,nt,-3%,nt,nt,nt
Cn1nc(C(=O)Nc2ccc(S(=O)(=O)N3CCCCC3)cc2)ccc1=O,3%,-18%,-1%,-1%,16µM*,-1%
CC1(C)NC(=O)N(CC(O)CN(c2ccccc2)S(=O)(=O)c2ccc([N+](=O)[O-])cc2)C1=O (stereo unspecified),15%,nt,-1%,0%,1%,0%
C/C(Cn1nnc([N+](=O)[O-])n1)=N\NC(=O)c1ccc(O)cc1O,-7%,-16%,?,7%,11%,-9%
Cc1onc(-c2ccccc2)c1C(=O)Nc1nc(-c2ccccc2)cs1,?,?,19µM*,12%,?,?
CN1CCN(C(=S)c2ccc(OCC(=O)Nc3cccc(C(F)(F)F)c3)cc2)CC1,-10%,-47%,-8%,-6%,18µM*,1%
Cc1ccc(O)c(/C=N/NC(=O)CN2CCCC2)c1,1%,nt,0%,-2%,-6%,?
CCOc1ccc(-c2cc(CCCC(=O)NCCc3ccc(OC)c(OC)c3)no2)cc1,nt,-62%,11µM*,nt,nt,nt
COc1cc(/C=C2\SC(=S)N(Nc3ccccc3)C2=O)ccc1O,20%,4%[1.84 µM],5.4µM*,-3%,?,?
Oc1ccc(/C=N\Nc2nncc(-c3ccccc3)n2)cc1,-8%,nt,?,-6%,14%,?
O=C(N/N=C/c1c(O)n(-c2ccccc2Cl)c(=O)c2ccccc12)C1COc2ccccc2O1 (stereo unspecified),6%,-78%,-18%,0%,?,-4%
Nc1nc2c(s1)CC(c1ccccc1)CC2 (stereo unspecified),0%,-16%,24µM*,4%,-19%,2%
COc1ccc(/C(O)=C/c2nc3ccccc3n(-c3ccccc3)c2=O)cc1,26%,-26%,7.6µM*,-3%,17%,21%
Cc1cccc2sc(N(CCN(C)C)C(=O)c3cc(Cl)sc3Cl)nc12,1%,-6%,-1%,1%,-13%,-1%
O=C(Nc1cccc(-c2nn[nH]n2)c1)c1ccc(Cl)s1,5%,nt,15µM*,-1%,-3%,1%
COc1ccc(-c2nc3ccccn3c2/N=C/c2ccc(OC)c(OC)c2)cc1O,6%,6%,13µM*,-5%,?,8%
Clc1ccc(C2=NN(c3ccccc3)C(c3ccco3)C2)cc1 (stereo unspecified),-5%,nt,?,8%,?,-1%
CCc1ccc(OCC(=O)N2c3ccccc3CCc3ccccc32)cc1,-1%,nt,-2%,1%,-15%,-5%
COC(=O)C(Cc1ccc(O)cc1)NC(=O)CCc1nc2ccccc2s1 (stereo unspecified),12%,nt,-7%,2%,?,0%
Cc1ccc(-n2nc(C)c3cc(C(=O)O)sc32)cc1,-4%,8%,19µM*,-1%,5%,3%
CC(=O)CSc1nc2c(c(=O)[nH]c(=O)n2C)n1Cc1cccc(Br)c1,0%,nt,1%,-1%,?,21µM*

# Screens deposited in PubChem by National Center for Advancing Translational Sciences (NCATS).
